# An excerpt weighted towards active compounds, which were near 32% of everything screened.
# CYP2C9 activ: CYP2C9 (human) activation; 96,000 compounds, 1.4% hits; recombinant CYP2C9, luciferin-H conversion, luminescence; hits give high values; factor 1 = untreated enzyme, 0 = blocked; P11712; activation factor at 5 µM; AID 1024;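 active means activation factor of 2 or more for CYP2C9 at a 5 µM dose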;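 further: 0 = sulfaphenazole-blocked wells and 1 = vehicle-only wells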
# Target sequence (P11712 whole entry, looked up): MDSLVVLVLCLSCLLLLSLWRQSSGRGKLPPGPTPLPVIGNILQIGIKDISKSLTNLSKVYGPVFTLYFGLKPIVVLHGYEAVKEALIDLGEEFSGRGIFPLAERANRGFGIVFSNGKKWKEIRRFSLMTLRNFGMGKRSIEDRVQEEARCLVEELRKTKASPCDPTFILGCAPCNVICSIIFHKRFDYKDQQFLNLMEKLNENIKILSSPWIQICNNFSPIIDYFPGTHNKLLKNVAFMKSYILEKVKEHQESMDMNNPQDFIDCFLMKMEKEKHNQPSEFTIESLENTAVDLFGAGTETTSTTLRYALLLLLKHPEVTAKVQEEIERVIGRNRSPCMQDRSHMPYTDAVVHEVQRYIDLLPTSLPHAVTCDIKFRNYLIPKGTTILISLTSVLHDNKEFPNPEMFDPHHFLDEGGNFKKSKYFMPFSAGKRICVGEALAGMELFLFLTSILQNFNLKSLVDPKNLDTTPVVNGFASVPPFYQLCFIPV
# CYP2C19 inhib: inhibitors of human CYP2C19; AID 778; CYP2C19 Supersomes, luciferin-H EGE luminescence, 30 min; P33261; inhibition, % at 5 µM; 96,000 compounds, 21% hits;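 active means CYP2C19 inhibition above a set limit at 5 µM in the primary screen, cut at about 50% in these data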;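 further: plate controls were negative control wells for no effect and 2.5 mM tranylcypromine positive control for full effect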
# PostGolgi yeast: growth inhibition of a yeast mutant, post-Golgi transport screen; 98,000 compounds, 0.9% hits; inhibition, % at 10 µM; post-Golgi transport phenotypic cell assay; AID 739;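 further: yeast cells grown in 1536-well plates; yeast grown about 18 h at 30C before absorbance read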
# PostGolgi ctrl: growth of the yeast control strain, post-Golgi counter-screen | efflux-deficient yeast background strain, growth absorbance A615, 16 h | inhibition, % at 10 µM | 98,000 compounds, 5% hits | AID 738
# CYP2C9 inh: human CYP2C9 inhibition | P11712 | CYP2C9 Supersomes, luciferin-H conversion, luminescence | inhibition, % at 5 µM | 96,000 compounds, 20% hits | AID 777;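 active means blocking of liver enzyme CYP2C9 beyond about 50% at 5 µM, limit read from the data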
# CYP2C19 act: increases human CYP2C19 enzyme activity | recombinant CYP2C19, luciferin-H EGE luminescence; hits give high values; 0 = fully inhibited enzyme, 1 = untreated enzyme | activation factor at 5 µM | 96,000 tested, under 10 active;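 active means activation factor of at least 2 at 5 µM in the primary screen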;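 further: 0 = wells with 2.5 mM tranylcypromine and 1 = vehicle-only wells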
# Starred values were filed as active, the others as inactive; · = no result shown. Unless noted, no stated cut-off is given here; in the data, active means inhibition above about 30%; inactive means the rest.
SMILES,CYP2C9 activ,CYP2C19 inhib,PostGolgi yeast,PostGolgi ctrl,CYP2C9 inh,CYP2C19 act
COc1ccc(Cn2c(N)c(C(=O)NCc3ccco3)c3nc4ccccc4nc32)cc1OC,0.2,42,12,13,79*,0.6
COCCOC(=O)c1c(N)n(Cc2ccc(OC)cc2)c2nc3ccccc3nc12,0.2,64*,9,8,83*,0.4
Cc1ccc2c(c1)CC1(CN2C)C(=O)NC(=O)N(CCC2=CCCCC2)C1=O (stereo not drawn),0.6,29,11,40*,44,0.7
CC(=O)Nc1ccccc1C(=O)OCc1ccc(C(=O)c2ccccc2)cc1,0.3,38,-6,2,72*,0.6
C[C@H]1CCC[C@H](O)CCCCCc2cc(O)cc(O)c2C(=O)O1,0.6,81*,0,5,44,0.2
O=P(O)(O)Cc1ccccc1OP(=O)(c1ccccc1)c1ccccc1,0.9,0,-8,3,11,1
CCC(COC(=O)NC)NC(=O)Oc1ccccc1 (stereo not drawn),1,3,-15,6,1,1
Cc1cc(N2C(=O)C3CCCN3C2c2ccccc2)no1 (stereo not drawn),1.1,-13,-3,-4,-6,1.1
COc1ccc(OC)c(N2C(=O)NC(=O)C(CCc3ccncc3)(CCc3ccncc3)C2=O)c1,·,·,-4,14,·,·
Clc1cccc(CN2CCCCC2c2cccnc2)c1 (stereo not drawn),0.5,95*,·,·,54*,0.1
CCCN(CC#CCO)CCC,·,·,7,14,·,·
Cc1cc(S(=O)(=O)NC(C)C)ccc1OCC(=O)N1CCN(Cc2ccc3c(c2)OCO3)CC1,0.4,63*,-7,5,59*,0.4
O=P(O)(O)C#Cc1ccccc1,0.8,-3,-3,-7,20,1
COc1ccc2c(c1OC)C(=O)OC2c1c(O)n(Cc2ccc(F)cc2)c(=O)[nH]c1=O (stereo not drawn),0.7,0,-4,12,28,1
O=c1[nH]c(=S)n(Cc2ccco2)c(O)c1C=NCc1cccs1,0.4,23,8,36*,59*,0.8
CC(C)N(CC(O)c1cccc([N+](=O)[O-])c1)C(C)C (stereo not drawn),1,4,0,-11,-5,1
CC(C)CC12CN3CCN(CC(C3)C1O)C2 (stereo not drawn),1,-10,3,3,-3,1.1
O=C(c1cccs1)c1cn(Cc2ccccc2Cl)c2ccccc12,0.4,13,28,1,62*,0.9
CC(C(=O)N1CCC2(CC1)OCCO2)C1Sc2ccccc2NC1=O (stereo not drawn),0.9,95*,7,12,13,0
CN1C(=O)C(Cc2ccc3c(c2)OCO3)C(=O)N(C)C1=O,0.9,43,20,5,12,0.6
CCOC(=O)C1SC2(C(F)F)CC1(O)c1c(c(OC)c3occc3c1OC)O2 (stereo not drawn),0,100*,7,24,97*,0
Cc1ccc(C2C(S(C)(=O)=O)=C(O)C(=O)N2c2ccccc2)cc1 (stereo not drawn) (tested in a mixture with another compound),1.1,-3,0,14,-8,1
Cc1ccc(-n2nc(C)cc2NC(=O)COc2cc(C)cc3oc(=O)c4c(c23)CCC4)cc1,0.2,25,1,8,80*,0.8
CC1(C)CC(=O)C=C(NCCN2CCN(C(=O)Cc3ccc(Cl)cc3)CC2)C1,0.8,28,·,·,21,0.7
O=c1[nH]c(=O)n(CCC2=CCCCC2)c(O)c1C=NCCCn1ccnc1,0,86*,5,5,97*,0.1
CN(C)c1ccc(C(=O)c2ccc(N(C)C)cc2)cc1,2.2*,66*,7,7,-116,0.3
Cc1cc(OCC(=O)Nc2cc(C)nn2-c2ccccn2)c2c3c(c(=O)oc2c1)CCC3,0.5,3,·,·,48,1
O=C(c1ccccc1)c1cn(CC(=O)N2CCCc3ccccc32)c2ccccc12,0.3,42,13,9,74*,0.6
Cc1sc2c(c1C)C(c1ccc(C(C)(C)C)cc1)=NCC(=O)N2CC(=O)Nc1nccs1,0.7,10,4,26,28,0.9
